RPL19A-GFP yeast = yeast TOR pathway RPL19A-GFP modulation | S. cerevisiae RPL19A-GFP strain, flow cytometry, 3 h; hits give low values | 0.3% of 330,000 active | percent response vs DMSO, % at 10 µM;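 active = percent response vs DMSO below 50%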;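 also: median channel GFP fluorescence of the barcoded RPL19A-GFP strain; lower means less RPL19A-GFP as with rapamycin TOR inhibition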
MEP2 TOR yeast = alters MEP2-GFP fluorescence in TOR pathway yeast screen | S. cerevisiae MEP2-GFP strain, flow cytometry GFP, 3 h; 100% = DMSO control level | 0.51% of 330,000 active | GFP response vs DMSO, % at 10 µM;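 active = GFP response versus DMSO above a set limit, roughly screen mean plus 3 SD, cut at about 180% in these data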;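 also: median GFP fluorescence of the barcode-gated MEP2-GFP cells per well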
CIT2 TOR yeast = modulators of TOR pathway CIT2-GFP in S. cerevisiae; 0.065% of 320,000 active; AID 2029; S. cerevisiae CIT2-GFP strain, flow cytometry, 3 h; 100 means same as DMSO wells; GFP response vs DMSO, % at 10 µM;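 active = GFP response relative to DMSO above a set limit, near the screen mean plus 3 SD, cut at about 150% in these data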;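 also: ratio of well median GFP fluorescence to mean of DMSO wells on the plate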
VLA-4 inh = inhibition in a human VLA-4 binding assay. inhibition, % (about 7 µM as worked out from the volumes in the protocol). 0.2% of 330,000 active. P13612. VLA-4 expressing cells, ligand binding flow cytometry; in the data active = inhibition above about 50%
Target sequence (P13612 whole entry, looked up): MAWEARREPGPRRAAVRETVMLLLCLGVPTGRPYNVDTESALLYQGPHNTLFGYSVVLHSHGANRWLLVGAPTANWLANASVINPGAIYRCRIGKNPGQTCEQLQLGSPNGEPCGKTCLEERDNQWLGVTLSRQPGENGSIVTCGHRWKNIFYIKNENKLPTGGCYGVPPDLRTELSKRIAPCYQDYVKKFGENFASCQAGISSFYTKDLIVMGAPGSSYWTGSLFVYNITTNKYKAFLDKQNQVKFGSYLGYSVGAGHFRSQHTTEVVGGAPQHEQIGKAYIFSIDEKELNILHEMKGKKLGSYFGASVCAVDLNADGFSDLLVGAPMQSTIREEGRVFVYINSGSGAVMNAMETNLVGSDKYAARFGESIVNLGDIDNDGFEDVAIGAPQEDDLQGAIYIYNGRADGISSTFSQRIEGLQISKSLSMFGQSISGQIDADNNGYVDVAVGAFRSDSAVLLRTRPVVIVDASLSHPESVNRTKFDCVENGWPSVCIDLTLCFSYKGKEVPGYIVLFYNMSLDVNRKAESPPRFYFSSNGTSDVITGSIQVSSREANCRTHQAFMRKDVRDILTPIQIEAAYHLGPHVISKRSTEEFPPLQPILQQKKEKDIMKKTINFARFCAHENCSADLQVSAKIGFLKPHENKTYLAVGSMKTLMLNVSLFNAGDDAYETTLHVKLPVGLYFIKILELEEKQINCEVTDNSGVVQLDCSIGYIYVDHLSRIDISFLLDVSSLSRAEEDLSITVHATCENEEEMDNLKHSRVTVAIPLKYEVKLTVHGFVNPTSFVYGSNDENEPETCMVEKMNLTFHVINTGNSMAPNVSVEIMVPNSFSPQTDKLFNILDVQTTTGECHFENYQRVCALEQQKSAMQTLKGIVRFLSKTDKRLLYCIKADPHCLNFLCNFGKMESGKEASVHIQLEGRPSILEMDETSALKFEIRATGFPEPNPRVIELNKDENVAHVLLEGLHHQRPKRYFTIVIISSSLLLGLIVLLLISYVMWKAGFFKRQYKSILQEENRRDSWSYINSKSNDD
LAP4-GFP MLPCN = yeast TOR pathway LAP4-GFP modulation; S. cerevisiae LAP4-GFP multiplex, flow cytometry GFP, 3 h; median GFP as percent of DMSO wells; GFP response vs DMSO, % at 10 µM; 0.34% of 320,000 active; AID 2023;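 active = GFP response vs DMSO above a set limit, about the screen mean plus 3 SD, cut at about 150% in these data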
AGP1-GFP MLPCN = modulators of TOR pathway AGP1-GFP in S. cerevisiae | S. cerevisiae AGP1-GFP multiplex flow cytometry, 3 h; GFP as percent of DMSO wells | 0.02% of 320,000 active | AID 2066 | GFP response vs DMSO, % at 10 µM;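 active = GFP response relative to DMSO above a set limit, near screen average plus 3 SD, cut at about 150% in these data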;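 also: median GFP channel fluorescence of the gated AGP1 strain per well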
VLA-4 allo CP = confirmation of allosteric modulators of human VLA-4 integrin. inhibition, % at 6.7 µM. U937 cells, HUTS-21 LIBS mAb binding, flow cytometry; LDV ligand present at threefold Kd. shares compounds with VLA-4 inh. AID 2813. 2% of 1,300 active; in the data active = inhibition above about 40%
A number is an active result. Only some compounds are listed: those with a hit (about 1.1% of all), similar ones and a draw of the others.

What do the screens show for `Cc1[nH]c2ccc(C(=O)N3CCN(c4ccccc4Cl)CC3)cc2c1C`?
RPL19A-GFP yeast: inactive; MEP2 TOR yeast: inactive; CIT2 TOR yeast: inactive; VLA-4 inh: inactive; LAP4-GFP MLPCN: inactive; AGP1-GFP MLPCN: inactive

What do the screens show for `O=C(Nc1ccc(F)cc1)c1ccccc1F`?
RPL19A-GFP yeast: inactive; MEP2 TOR yeast: inactive; CIT2 TOR yeast: inactive; VLA-4 inh: inactive; LAP4-GFP MLPCN: inactive; AGP1-GFP MLPCN: inactive

How did O=C(Nc1ccsc1C(=O)O)c1cccc(C(F)(F)F)c1 do in these assays?
RPL19A-GFP yeast: inactive; MEP2 TOR yeast: inactive; CIT2 TOR yeast: inactive; VLA-4 inh: inactive; LAP4-GFP MLPCN: inactive; AGP1-GFP MLPCN: inactive; VLA-4 allo CP: inactive

Results for CCOC(=O)c1sc2nc(C)nc(SCC(=O)N(C)C3CCS(=O)(=O)C3)c2c1C (stereo not drawn) ?
RPL19A-GFP yeast: inactive; MEP2 TOR yeast: inactive; CIT2 TOR yeast: inactive; VLA-4 inh: inactive; LAP4-GFP MLPCN: inactive; AGP1-GFP MLPCN: inactive; VLA-4 allo CP: inactive

What do the screens show for `CCC(C(=O)OC)n1cnc2c(nnn2-c2cccc(OC)c2)c1=O` (stereo not drawn)?
RPL19A-GFP yeast: inactive; MEP2 TOR yeast: inactive; CIT2 TOR yeast: inactive; VLA-4 inh: inactive; LAP4-GFP MLPCN: inactive; AGP1-GFP MLPCN: inactive; VLA-4 allo CP: inactive

What do the screens show for `CC(=O)Nc1nc(COc2ccc3ccccc3c2)cs1`?
RPL19A-GFP yeast: inactive; MEP2 TOR yeast: inactive; CIT2 TOR yeast: inactive; VLA-4 inh: 56; LAP4-GFP MLPCN: inactive; AGP1-GFP MLPCN: inactive; VLA-4 allo CP: inactive

How did COCCNc1nc(N)c([N+](=O)[O-])c(NCC2CCCO2)n1 (stereo not drawn) do in these assays?
RPL19A-GFP yeast: inactive; MEP2 TOR yeast: inactive; CIT2 TOR yeast: inactive; VLA-4 inh: inactive; LAP4-GFP MLPCN: inactive; AGP1-GFP MLPCN: inactive

How did O=C(O)c1ccc(Cn2cnc3scc(-c4ccccc4)c3c2=O)cc1 do in these assays?
RPL19A-GFP yeast: inactive; MEP2 TOR yeast: inactive; CIT2 TOR yeast: inactive; VLA-4 inh: inactive; LAP4-GFP MLPCN: inactive; AGP1-GFP MLPCN: inactive

What do the screens show for `C/C(=N\NC(=O)c1c(Br)c(C)nn1C)c1cccc(NC(=O)c2ccccc2C)c1`?
RPL19A-GFP yeast: inactive; MEP2 TOR yeast: inactive; CIT2 TOR yeast: inactive; VLA-4 inh: inactive; LAP4-GFP MLPCN: inactive; AGP1-GFP MLPCN: inactive

Results for CC(C)n1c(SCC(=O)NCc2ccco2)nnc1C1CC1 ?
RPL19A-GFP yeast: inactive; MEP2 TOR yeast: inactive; CIT2 TOR yeast: inactive; VLA-4 inh: inactive; LAP4-GFP MLPCN: inactive; AGP1-GFP MLPCN: inactive

How did CCCNC(=O)c1ccccc1NC(=O)COc1ccc(OC)cc1 do in these assays?
RPL19A-GFP yeast: inactive; MEP2 TOR yeast: inactive; CIT2 TOR yeast: inactive; LAP4-GFP MLPCN: inactive; AGP1-GFP MLPCN: inactive; VLA-4 allo CP: inactive

What do the screens show for `COc1ccc(NC(=O)C2CCN(C(=O)c3ccccc3)CC2)c(OC)c1`?
RPL19A-GFP yeast: inactive; MEP2 TOR yeast: inactive; CIT2 TOR yeast: inactive; VLA-4 inh: inactive; LAP4-GFP MLPCN: inactive; AGP1-GFP MLPCN: inactive; VLA-4 allo CP: inactive

Results for COc1ccc(C(=O)N2CCC(C(=O)Nc3ccccc3OC)CC2)cc1 ?
RPL19A-GFP yeast: inactive; MEP2 TOR yeast: inactive; CIT2 TOR yeast: inactive; VLA-4 inh: 57; LAP4-GFP MLPCN: inactive; AGP1-GFP MLPCN: inactive; VLA-4 allo CP: inactive

What do the screens show for `O=S(=O)(c1ccc(Br)cc1)N1CCN(Cc2ccco2)CC1`?
RPL19A-GFP yeast: inactive; MEP2 TOR yeast: inactive; CIT2 TOR yeast: inactive; VLA-4 inh: inactive; LAP4-GFP MLPCN: inactive; AGP1-GFP MLPCN: inactive

How did O=C1NC(=O)/C(=C/c2cccc(O)c2)N1 do in these assays?
RPL19A-GFP yeast: inactive; MEP2 TOR yeast: inactive; CIT2 TOR yeast: inactive; VLA-4 inh: inactive; LAP4-GFP MLPCN: inactive; AGP1-GFP MLPCN: inactive; VLA-4 allo CP: inactive

What do the screens show for `O=C(Nc1cccc2ccccc12)OCc1cncs1`?
RPL19A-GFP yeast: inactive; MEP2 TOR yeast: inactive; CIT2 TOR yeast: inactive; VLA-4 inh: inactive; LAP4-GFP MLPCN: inactive; AGP1-GFP MLPCN: inactive

Results for COc1ccccc1-c1sc2cc3c(cc2c1-c1ccc(OCCN2CCOCC2)cc1)OCO3 ?
VLA-4 allo CP: inactive

Source: PubChem
